Rows were chosen to be rich in hits. Some 3.7% of all compounds tested hit in one or more screens of this group.
BoNT A protease: inhibitors of Botulinum neurotoxin A light chain protease; multiplex microsphere protease substrate cleavage, flow cytometry; AID 588499; 0.17% of 360,000 active; inhibition, % at 10 µM
BoNT F protease: BoNT F light chain protease inhibition | Multiplex microsphere protease cleavage assay, flow cytometry | AID 588497 | inhibition, % at 10 µM | 0.22% of 360,000 active; in the data active means inhibition above about 35%, passing the limit was not always enough; inconclusive means no clear call, values can overlap the other calls
MazEF act: MazEF (E. coli) toxin RNase activation; 0.32% of 350,000 active; P0AE70; FAM/BHQ RNA-DNA oligo cleavage fluorescence, 5 h; activation, % at 20 µM; in the data active means activation above about 50%
Target sequence (P0AE70 whole entry, looked up): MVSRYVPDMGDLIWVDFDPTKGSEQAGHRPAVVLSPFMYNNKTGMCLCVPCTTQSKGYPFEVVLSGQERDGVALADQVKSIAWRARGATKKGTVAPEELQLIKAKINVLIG
Anthrax LF prot: blocks Bacillus anthracis lethal factor protease | P15917 | multiplex microsphere protease cleavage assay, LF | inhibition, % at 10 µM | 0.12% of 360,000 active
Autofluor counter: flagged as autofluorescent in microsphere protease counterscreen. AID 624483. fluorescence intensity (test concentration not listed). 3.1% of 360,000 active. compound autofluorescence counterscreen, microsphere flow cytometry; hits give high values; in the data active means fluorescence intensity above about 16000; inconclusive means no clear call, values can overlap the other calls
Numbers stand for hits; n = inactive; u = inconclusive; x = no result given. Unless noted, no stated cut-off is given here; in the data, active means inhibition above about 30%; inconclusive means no clear call, values can overlap the other calls; inactive means below that.

SMILES | BoNT A protease | BoNT F protease | MazEF act | Anthrax LF prot | Autofluor counter
COc1cc(-c2[nH]nc3c2C(c2ccoc2)C(C#N)=C(N)O3)cc(OC)c1OC (centres undefined) | n | n | n | n | n
COc1ccc(-n2c(C)nn(C)c2=O)c(OC)c1 | u | n | n | n | 18468
O=C(CS(=O)c1cccc(C(F)(F)F)c1)Nc1ccccc1Cl (centres undefined) | n | n | n | n | 22990
CCOC(=O)C1C(c2ccc(C(=O)O)cc2)NC(=O)NC1(O)C(F)(F)F (centres undefined) | n | n | n | n | n
Cn1c(SCC(N)=O)nnc1-c1ccc(S(=O)(=O)N2CCCC2)cc1 | n | n | n | n | n
CCSc1nnc2n1C(C)(C)Cc1ccccc1-2 | n | n | n | n | n
CNc1ccc(Br)cc(C(=O)/C=C/c2ccc(OC)cc2)c1=O | n | n | n | n | n
COc1cc(C(=O)OCC(=O)Nc2ccc(F)cc2F)cc(OC)c1OC | u | n | n | n | 20961
COCCn1c(C2CCCCC2)nc2sc3ccccc3c(=O)c2c1=O | n | n | n | n | 22628
O=C1c2ccccc2N(Cc2ccc(Cl)cc2)C2=NCCN12 | n | n | 145.7 | n | n
COc1cc(NC(=O)CSc2nnc3c(C)cc4c(C)ccc(C)c4n23)c(C(=O)O)cc1OC | n | n | n | n | n
COc1ccc(OCC(O)CNC2CCCC2)cc1 (centres undefined) | n | n | n | n | n
CC(=O)Oc1ccc(OC(C)=O)c(SCCCCCN2CCOCC2)c1 | n | n | n | n | 23369
CCN(CC)C(=O)c1ccc(Nc2nnc(C)c3ccccc23)cc1 | n | n | n | n | 24503
CCn1c(=O)cc(SCC(=O)NCCN2CCN(Cc3ccccc3)CC2)c2ccccc21 | u | n | n | n | 22769
COc1ccc(/C=C(\C#N)C(=O)NCCc2ccccc2)cc1OCc1ccccc1 | n | n | 83.6 | n | n
COC(=O)C1=C(C)n2nnnc2NC1c1cc2ccccc2o1 (centres undefined) | u | n | n | n | 17991
COc1ccc(OC)c(-n2c(-c3ccccc3)n[nH]c2=S)c1 | u | n | n | n | 22480
COc1cccc(CNC(=O)CCn2c(=O)oc3ccccc32)c1 | n | n | n | n | 25239
COC(=O)Nc1ccc(=O)n(Cc2c(Cl)cccc2Cl)c1 | n | n | n | n | 23829
CCOC(=O)C1CCN(Cc2cnc(Oc3ccc(N)cc3)s2)CC1 | n | n | n | n | 21292
C=CCN1CCN(C(=O)CCc2ccccc2)CC1 | n | n | n | n | n
COc1ccc(C(=O)NCC2CCCCC2)cc1S(=O)(=O)N1CCOCC1 | n | n | n | n | n
CC(C)(C)OC(=O)C[C@@H]1C/C=C\C[C@H](CC(=O)N(CCO)Cc2ccccc2)C(=O)N[C@@H](Cc2c[nH]c3ccccc23)COC1=O | n | n | n | n | n
COc1ccccc1NC(=O)c1csc(-n2nc(C)cc2C(F)(F)F)n1 | u | n | n | n | 21807
SMILES | BoNT A protease | BoNT F protease | MazEF act | Anthrax LF prot | Autofluor counter
Cc1cc(C)cc(C(=O)Nc2nnc(SCC(=O)NCC3CCCO3)s2)c1 (centres undefined) | n | n | n | n | n
COc1cc(C(=O)Nc2ccc(Br)cc2C(=O)c2cc(OC)c(OC)c(OC)c2)cc(OC)c1OC | n | n | n | n | 24193
COc1ccc(-n2c(=O)c(CCC(=O)NCCc3ccccc3F)nc3ccccc32)cc1 | n | n | n | n | n
O=C(CSc1ccccn1)C12CC3CC(CC(C3)C1)C2 | n | n | n | n | n
Cn1c(=O)c2nc(SCc3ccccc3)n(C)c2n(C)c1=O | n | n | n | n | n
CCN(c1ccc(N=Cc2c(O)n(Cc3ccc(OC)cc3)c(=O)c3ccccc23)cc1)C(C)C | 37.4 | 52.0 | n | n | 55670
COc1cc(/C=C(/C#N)C(=O)NCc2ccccc2)cc(OC)c1OC | x | x | n | x | x
CN(CC(=O)Nc1cccc(F)c1)C(=O)CSc1ccccc1 | n | n | n | n | n
Cc1ccccc1OCCC(=O)N1CCN(S(=O)(=O)c2ccc(Br)cc2)CC1 | n | n | n | n | u
COc1ccc(-c2nnn(CC(=O)N(Cc3ccccc3Cl)C(C(=O)NCC3CCCO3)c3ccco3)n2)cc1 (centres undefined) | n | n | n | n | 20046
Cn1nc(C(F)(F)F)c(C(=O)Nc2ccc(C(F)(F)F)cc2)c1Cl | n | n | n | n | n
CC1=C(C(=O)Nc2cccnc2)C(c2ccncc2)n2nnnc2N1 (centres undefined) | u | n | n | n | 19936
O=C(NCCOc1ccccc1Cl)c1ccc2c(c1)S(=O)(=O)c1cc(Cl)ccc1C2=O | n | n | n | n | n
CCOC(=O)C1CCCN(Cc2cc(Br)c(OC)cc2OC)C1 (centres undefined) | n | n | n | n | 22833
CN(CC(=O)Nc1cc(C(F)(F)F)ccc1-n1cncn1)Cc1ccccc1N1CCOCC1 | n | n | n | n | n
Cc1cccc(Oc2cc([N+](=O)[O-])cc3c2C(=O)Nc2ccccc2O3)c1 | n | n | n | n | n
CCOC(=O)N1CCN(C(=O)CSc2ccc3nnc(-c4ccncc4)n3n2)CC1 | n | n | n | n | n
CCOc1ccc(C(=O)Nc2nnc(C)s2)cc1OCC | u | n | n | n | 20767
O=C(Nc1nc2c(s1)CCCC2=O)c1cnccn1 | n | n | n | n | 23908
O=C1c2ccccc2-c2cc(Br)ccc2NC1O (centres undefined) | n | n | n | n | n
Cc1ccc(C)c2[nH]c(=O)c(CN(Cc3ccco3)S(=O)(=O)c3ccc4c(c3)OCCO4)cc12 | n | n | n | n | 22529
CCOc1cccc(N2C(=O)CC(N3CCN(c4ccc(S(=O)(=O)CC)cc4)CC3)C2=O)c1 (centres undefined) | n | n | n | n | 22715
CCn1cc([N+](=O)[O-])c(C(=O)N2N=C3/C(=C/c4cccs4)CCCC3C2c2cccs2)n1 (centres undefined) | n | n | n | n | 21392
O=C(C[n+]1cc(Br)cc2ccccc21)c1ccccc1 | 100.3 | n | n | 46.4 | n
CN(C)c1ccc(/C=C/c2cc[n+](C)cc2)cc1 | n | n | n | n | 16151
SMILES | BoNT A protease | BoNT F protease | MazEF act | Anthrax LF prot | Autofluor counter
COc1ccc(-n2nnc3c(=O)n(Cc4ccccc4C)cnc32)cc1 | n | n | n | n | n
Cc1cnc(NC(=O)CSc2nnc(Cc3ccccc3)n2C)s1 | n | n | n | n | 21335
O=C(/C=C/c1ccco1)NC(=S)Nc1ccccc1N1CCCC1 | n | n | n | n | n
FC(F)(F)c1nc2ncc(Cl)cc2[nH]1 | n | n | n | n | 20866
O=C(N1CCOCC1)C(F)(F)C(F)(F)C(F)(F)C(F)(F)C(=O)N1CCOCC1 | u | n | n | n | 20612
O=C(NC(Cc1ccccc1)C(=O)NCc1ccccn1)c1ccco1 (centres undefined) | n | n | n | n | 17464
CN(C)S(=O)(=O)c1ccc(Oc2ccccc2)cc1 | n | n | n | n | n
CC(C)(C)OC(=O)N/N=C/c1ccc(N2CCOCC2)s1 | n | n | 226 | n | n
CCSc1nc(C(F)(F)F)cc(=O)n1-c1ccccc1 | u | n | n | n | 20108
